Data on four compounds can be found in PubChem BioAssay (NCATS).

Assay [1] has as its target Alpha-galactosidase (Coffea arabica) (UniProt Q42656). The experiment in a line: Counterscreen for Glucocerebrosidase Inhibitors: qHTS Assay for Coffee Bean alpha-Galactosidase at pH 4.5 (AID 957).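 Note: plate controls were enzyme alone for no effect and no enzyme for full effect.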 In outline: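 Coffee bean alpha-galactosidase 2 nM, substrate 4-MU-alpha-Gal 80 uM, pH 4.5 citrate/Tween-20, 20 min RT. Cpd titration 0.7 nM–77 uM. Stop pH 10, fluorescence 365/440 nm; Hill-equation AC50.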

Assay [2] shares this target. The experiment in a line: Counterscreen for Glucocerebrosidase Inhibitors: qHTS Assay for Coffee Bean alpha-Galactosidase at pH 5.9 (AID 998).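 Note: plate controls were uninhibited enzyme for no effect and no-enzyme basal signal for full effect.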 In outline: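 Compounds were titrated from 0.7 nM to 77 uM against green coffee bean alpha-galactosidase (2 nM) using 80 uM fluorogenic 4-methylumbelliferyl substrate. After 20 min at room temperature, reactions were stopped at pH 10 and read by fluorescence.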
(A counterscreen serves to expose hits that act by an unwanted route or on another target.)

Assay [3] is described as follows: Inducers of the Endoplasmic Reticulum Stress Response (ERSR) in human glioma: Validation (AID 504836). Note: 0% is about no effect. In outline:
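ERSR induction read as luciferase luminescence (Bright-Glo, 10 min at room temperature) in stably transfected human U87-MG glioma cells exposed to compounds for 16 h, using GRP78 as sensor.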

Assay [4] can be described thus: Validation of Assay for Modulators of Lamin A Splicing (AID 1459; active = well fitted curve in the direction sought with a large enough effect in the signal ratio; the % refers to the signal ratio;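 note: cells exposed to compound for two days before reading; 0% is about no effect; ratio rise marks activators and ratio drop marks inhibitors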). In outline:
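Splicing correction read as GFP (500-530 nm) over DsRed2 (575-640 nm) object intensity after 48 h compound exposure of reporter HeLa S3 clones (600 cells/well, 2% FBS medium); ancitabine and cycloheximide titrations, 0.5% DMSO as vehicle.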

The nature of assay [5]: qHTS for differential inhibitors of proliferation of Plasmodium falciparum line 7G8 (AID 1815).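 Note: parasite growth measured after three days of incubation; plate controls were vehicle wells for no effect and reference inhibitor wells for full effect.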
A short description of assay [6]: qHTS for differential inhibitors of proliferation of Plasmodium falciparum line GB4 (AID 1816).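 Note: potency is the fitted concentration of half-maximal effect; parasite growth measured after 72 h incubation.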 To be noted: Potency: Plasmodium falciparum GB4 proliferation inhibition. A general note: qHTS replaces the single test concentration by a dilution series.
A short description of assay [7]: qHTS for differential inhibitors of proliferation of Plasmodium falciparum line Dd2 (AID 1882).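 Note: plate controls were DMSO vehicle for no effect and 0.29 µM artemisinin for full effect; nearly all actives have a fitted effect of over 65% in size.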 To be noted: Potency: Plasmodium falciparum Dd2 proliferation inhibition. An outline of the steps:
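Dd2-infected erythrocytes (0.3% parasitemia, 2.5% hematocrit final) incubated with compound 72 h at 37 C, 5% CO2; lysed with saponin/Triton buffer containing SYBR Green I, incubated overnight in the dark, then read by fluorescence (485/535 nm). Normalized to 0.29 uM artemisinin and DMSO.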

Assay [8] in a line: High Content Imaging Cell-Based qHTS for Inhibitors of the mTORC1 Signaling Pathway in MEF Cells (AID 2667).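 Note: Tsc2-/- p53-/- MEFs stably re-expressing wild-type Tsc2 exposed 24 h; plate controls were DMSO wells for no effect and rapamycin control wells for full effect.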 An outline of the steps: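 Immunofluorescence for rpS6 phosphorylation in MEFs of Tsc2-/-, p53-/- background rescued with WT Tsc2. Compound exposure lasted 24 hrs. Inhibition was scored against rapamycin-treated control wells.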
The target of assay [9] is DNA polymerase III PolC-type (Bacillus subtilis (strain 168)) (UniProt P13267). The experiment in a line: qHTS Validation Assay for the Inhibitors of DNA Replication in Gram-Positive Bacteria (AID 485295).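 Note: reconstituted holoenzyme with PolC plus beta clamp SSB and primase; PicoGreen fluorescence of double-stranded DNA made on primed circular M13 template; 0% = DMSO wells and -100% = EDTA-quenched background wells.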 In outline: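 Double-stranded DNA product detected by PicoGreen fluorescence after EDTA quench. Compound incubated with B. subtilis holoenzyme (PolC, beta subunit, SSB, primase) before substrate addition; primed replication of M13Gori with dNTPs and NTPs at room temperature; DMSO defines 0% inhibition.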
Sequence of DNA polymerase III PolC-type (Bacillus subtilis (strain 168)) (P13267 whole entry, looked up): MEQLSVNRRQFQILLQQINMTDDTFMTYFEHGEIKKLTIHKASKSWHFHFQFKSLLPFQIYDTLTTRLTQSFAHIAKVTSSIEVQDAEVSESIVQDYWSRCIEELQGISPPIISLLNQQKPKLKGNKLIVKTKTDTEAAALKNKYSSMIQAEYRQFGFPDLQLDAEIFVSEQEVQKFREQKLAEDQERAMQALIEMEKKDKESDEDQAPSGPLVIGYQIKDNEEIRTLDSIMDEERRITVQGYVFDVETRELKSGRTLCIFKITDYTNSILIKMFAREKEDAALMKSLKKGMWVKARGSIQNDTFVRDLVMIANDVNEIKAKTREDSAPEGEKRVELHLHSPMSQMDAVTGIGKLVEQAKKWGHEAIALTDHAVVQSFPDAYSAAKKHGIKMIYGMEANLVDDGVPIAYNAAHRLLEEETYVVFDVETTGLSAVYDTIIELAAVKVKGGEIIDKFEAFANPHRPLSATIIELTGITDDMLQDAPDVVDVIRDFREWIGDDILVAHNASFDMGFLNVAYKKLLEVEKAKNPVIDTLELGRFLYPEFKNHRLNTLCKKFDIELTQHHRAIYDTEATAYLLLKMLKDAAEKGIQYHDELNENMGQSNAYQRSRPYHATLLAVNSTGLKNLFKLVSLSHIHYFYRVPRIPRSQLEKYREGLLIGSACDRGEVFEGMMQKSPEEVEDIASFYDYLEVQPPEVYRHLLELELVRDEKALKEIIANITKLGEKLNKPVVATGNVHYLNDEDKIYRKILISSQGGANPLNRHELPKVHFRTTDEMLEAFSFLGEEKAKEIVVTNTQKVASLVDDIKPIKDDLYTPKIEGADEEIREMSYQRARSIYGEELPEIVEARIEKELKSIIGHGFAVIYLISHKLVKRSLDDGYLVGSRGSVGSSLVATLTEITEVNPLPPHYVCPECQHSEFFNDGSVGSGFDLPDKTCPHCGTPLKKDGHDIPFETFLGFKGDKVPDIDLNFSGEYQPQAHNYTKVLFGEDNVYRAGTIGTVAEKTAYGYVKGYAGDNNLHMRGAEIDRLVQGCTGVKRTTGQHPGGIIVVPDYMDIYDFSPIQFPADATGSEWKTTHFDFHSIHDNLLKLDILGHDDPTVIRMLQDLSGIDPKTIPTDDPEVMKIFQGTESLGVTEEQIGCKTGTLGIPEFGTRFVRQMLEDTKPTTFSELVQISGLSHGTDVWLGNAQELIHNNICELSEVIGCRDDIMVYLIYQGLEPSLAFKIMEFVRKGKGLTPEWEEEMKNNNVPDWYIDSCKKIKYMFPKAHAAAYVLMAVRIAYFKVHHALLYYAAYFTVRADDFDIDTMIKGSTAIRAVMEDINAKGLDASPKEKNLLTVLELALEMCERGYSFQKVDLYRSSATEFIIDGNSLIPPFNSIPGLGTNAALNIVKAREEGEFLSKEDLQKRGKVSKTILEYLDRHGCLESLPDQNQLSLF

Assay [10] concerns the target ATP-dependent 6-phosphofructokinase (Trypanosoma brucei brucei) (UniProt O15648). The experiment in a line: qHTS Validation Assay to Find Inhibitors of T. brucei phosphofructokinase (AID 485368). To be noted: T. brucei PFK enzyme assay, qHTS 7-point titration; at 57.5 µM (top of the series). In outline:
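Compounds (up to 57 uM, titration series) were pinned into substrate buffer, then 1.25 nM PFK added; after 45 min at room temperature, ADP product was quantified by ADP-Glo luminescence and concentration-response curves fitted.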

In assay [11] the target is Arylsulfatase A (Homo sapiens) (UniProt P15289). The experiment in a line: qHTS screen for enhancers of Arylsulfatase A (ASA1): LOPAC Validation Assay (AID 720538). Note: 0% is about no effect. In outline:
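Enhancer assay in patient-derived MLD fibroblasts carrying ASA-I179S: 48 h compound exposure at 37 C, then 14 h room-temperature pNCS turnover (0.5 mM final) in lysis buffer. Read by fluorescence at 525/598 nm after NaOH stop.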

Assay [12] in a line: qHTS profiling of the MIPE4 collection as inhibitors of Plasmodium falciparum (3D7) proliferation (AID 743344; call rule not given here;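 note: scaled between DMSO vehicle wells and 0.29 µM artemisinin as full inhibition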). To be noted: P. falciparum 3D7 in erythrocytes, SYBR Green DNA fluorescence, 72 h; at 28.5 µM (top of the series) unless noted. An outline of the steps:
(§1)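 Erythrocytes infected with P. falciparum (0.3% parasitemia, 2.5% hematocrit) incubated with compounds 72 h at 37 C, 5% CO2. Lysis with saponin/Triton buffer containing SYBR Green I, overnight at room temperature in the dark; DNA fluorescence (485/535 nm) normalised to 0.29 uM artemisinin and DMSO.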

The nature of assay [13]: qHTS profiling of the MIPE4 collection as inhibitors of Plasmodium falciparum (DD2) proliferation (AID 743345; call rule not given here). To be noted: P. falciparum Dd2 in erythrocytes, SYBR Green DNA, 72 h; at 28.5 µM (top of the series) unless noted. In outline: as §1
Assay [14] can be described thus: qHTS profiling of the MIPE4 collection as inhibitors of Plasmodium falciparum (DD2) proliferation (Rep 2) (AID 743346; call rule not given here). To be noted: P. falciparum Dd2 in erythrocytes, SYBR Green DNA, 72 h; at 28.5 µM (top of the series) unless noted. In outline: as §1
The target of assay [15] is DNA repair nuclease/redox regulator APEX1 (Homo sapiens) (UniProt P27695). The experiment in a line: qHTS Validation Assay for Inhibitors of the Human Apurinic/apyrimidinic Endonuclease 1 (APE1) (AID 1705;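 note: TAMRA fluorescence gain over two minutes as APE1 cuts a quenched THF abasic duplex; % is set by controls: 0 for no effect and ±100 for the full control effect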). In outline: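 Activity read as rising fluorescence (598 nm emission, 525 nm excitation) from incision of a TAMRA/BHQ-2 duplex carrying a THF abasic site (50 nM). Compound and enzyme sat 15 min at RT before substrate start; signal change between first and third 60-s reads.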
Sequence of DNA repair nuclease/redox regulator APEX1 (Homo sapiens) (P27695 whole entry, looked up): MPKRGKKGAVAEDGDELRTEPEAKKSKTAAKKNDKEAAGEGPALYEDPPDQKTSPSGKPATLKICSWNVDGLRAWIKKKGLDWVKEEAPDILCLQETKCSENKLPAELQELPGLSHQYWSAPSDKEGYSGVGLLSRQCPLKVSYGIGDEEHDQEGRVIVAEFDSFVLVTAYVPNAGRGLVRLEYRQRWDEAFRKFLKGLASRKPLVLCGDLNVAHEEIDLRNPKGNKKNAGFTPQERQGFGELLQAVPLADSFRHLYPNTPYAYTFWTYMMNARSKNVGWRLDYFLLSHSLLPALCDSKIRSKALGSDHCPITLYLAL

Assay [16] can be described thus: Counterscreen for APE1 Inhibitors: Fluorescent Dye Displacement Validation Assay (AID 1707).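 Note: plate controls were ThO with dsDNA and no compound for no effect and ThO without dsDNA for full effect.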 In outline:
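Thiazole Orange displacement from dsDNA: 250 nM ThO with 50 nM TAMRA-labelled abasic-site (tetrahydrofuran) duplex in 50 mM Tris-HCl pH7.5, 50mM NaCl, 2 mM MgCl2, 0.01% Tween-20. Loss of endpoint fluorescence (ex 480 nm, em 540 nm) flags DNA binders.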

For assay [17], the target named is Endonuclease 4 (Escherichia coli (strain K12)) (UniProt P0A6C1). The experiment in a line: Counterscreen for APE1 Inhibitors: qHTS Validation Assay for Inhibitors of Endonuclease IV (AID 1708). Note: % is set by controls: 0 for no effect and ±100 for the full control effect. An outline of the steps: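 qHTS concentration-response format; LOPAC1280 tested under APE1-screen conditions. 2 nM enzyme, 15 min compound preincubation at RT, then 50 nM TAMRA/BHQ-2 abasic substrate; kinetic fluorescence read, three reads at 60 s intervals.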

Assay [18] can be described thus: qHTS for differential inhibitors of proliferation of Plasmodium falciparum line 3D7 (AID 1876).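 Note: parasite growth measured after three days of culture; 0% = vehicle wells and -100% = reference inhibitor wells.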
The nature of assay [19]: qHTS for differential inhibitors of proliferation of Plasmodium falciparum line D10 (AID 1877).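 Note: parasites grown with compound for 72 h before DNA staining; plate controls were vehicle wells for no effect and reference inhibitor wells for full effect.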
Assay [20] can be described thus: qHTS for differential inhibitors of proliferation of Plasmodium falciparum line HB3 (AID 1886).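 Note: parasites grown with compound for 72 h before SYBR Green readout; plate controls were vehicle for no effect and reference inhibitor for full effect.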 To be noted: Potency: Plasmodium falciparum HB3 proliferation inhibition.
The target in assay [21] is ATP-dependent DNA helicase Q1 (Homo sapiens) (UniProt P46063). The experiment in a line: qHTS Validation Assay for Inhibitors of RecQ-Like Dna Helicase 1 (RECQ1) (AID 2353).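 Note: plate controls were DMSO vehicle for no effect and enzyme-free control for full effect.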 In outline:
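50 nM RECQ1T1 preincubated 15 min with compound in Tris pH 8.0 buffer with MgCl2, DTT, Tween-20 and 2.5 ug/ml poly(dI-dC); started with 200 nM TAMRA/BHQ-2 forked duplex and 2 mM ATP. Unwinding read as fluorescence (525/598 nm), two reads 2 h apart.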

Assay [22] in a line: Validation screen for small molecules that induce DNA re-replication in MCF 10A normal breast cells (AID 463097). Note: 0% is about no effect; nearly all actives have a fitted effect of over 60% in size. In outline:
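Read-out is Hoechst total nuclear intensity by fluorescence scanning imager, flagging increased high-DNA-content nuclei. Compounds were incubated with MCF 10A cells for 48 hr (37 C, 5% CO2) before 40 min staining.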

Assay [23] is described as follows: Quantitative high throughput screen for delayed death inhibitors of the malarial parasite plastid, 96 hour incubation (AID 488745).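 Note: luciferase-expressing P. falciparum in erythrocytes at 2% hematocrit and 0.1% parasitemia; % is set by controls: 0 for no effect and ±100 for the full control effect; nearly all actives have a fitted effect of over 70% in size.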 In outline: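 Infected erythrocytes were added to compound in Albumax-supplemented RPMI 1640 at 0.1% parasitemia and 2% hematocrit (final), incubated 96 h at 37 C under 5% CO2, then luciferase reagent was added and luminescence measured.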

A short description of assay [24]: Quantitative high throughput screen for delayed death inhibitors of the malarial parasite plastid, 48 hour incubation (AID 488752). Note: % is set by controls: 0 for no effect and ±100 for the full control effect; nearly all actives have a fitted effect of over 65% in size. In outline: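 Readout is firefly luciferase luminescence from a reporter integrated into the parasite genome, with lower signal taken as inhibited growth. Infected red cells (0.1% parasitemia, 2% hematocrit final) are cultured with compound for one 48 h cycle at 37 C.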

For assay [25], the target named is M-phase phosphoprotein 8 (Homo sapiens) (UniProt Q99549). The experiment in a line: qHTS Validation Assay for Inhibitors for MPP8 Chromodomain Interactions with Methylated Histone Tails (AID 488949). Note: potency is the fitted concentration of half-maximal effect; nearly all actives have a fitted effect of over 55% in size. An outline of the steps: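 AlphaScreen proximity signal from streptavidin donor and Ni-chelate acceptor beads (10 ug/mL each) reported binding of MPP8 to trimethyl-K9 H3(1-18) peptide, both at 50 nM. The complex formed 30 min before a 30 min compound exposure at room temperature, in PBS pH 7.4.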
Sequence of M-phase phosphoprotein 8 (Homo sapiens) (Q99549 whole entry, looked up): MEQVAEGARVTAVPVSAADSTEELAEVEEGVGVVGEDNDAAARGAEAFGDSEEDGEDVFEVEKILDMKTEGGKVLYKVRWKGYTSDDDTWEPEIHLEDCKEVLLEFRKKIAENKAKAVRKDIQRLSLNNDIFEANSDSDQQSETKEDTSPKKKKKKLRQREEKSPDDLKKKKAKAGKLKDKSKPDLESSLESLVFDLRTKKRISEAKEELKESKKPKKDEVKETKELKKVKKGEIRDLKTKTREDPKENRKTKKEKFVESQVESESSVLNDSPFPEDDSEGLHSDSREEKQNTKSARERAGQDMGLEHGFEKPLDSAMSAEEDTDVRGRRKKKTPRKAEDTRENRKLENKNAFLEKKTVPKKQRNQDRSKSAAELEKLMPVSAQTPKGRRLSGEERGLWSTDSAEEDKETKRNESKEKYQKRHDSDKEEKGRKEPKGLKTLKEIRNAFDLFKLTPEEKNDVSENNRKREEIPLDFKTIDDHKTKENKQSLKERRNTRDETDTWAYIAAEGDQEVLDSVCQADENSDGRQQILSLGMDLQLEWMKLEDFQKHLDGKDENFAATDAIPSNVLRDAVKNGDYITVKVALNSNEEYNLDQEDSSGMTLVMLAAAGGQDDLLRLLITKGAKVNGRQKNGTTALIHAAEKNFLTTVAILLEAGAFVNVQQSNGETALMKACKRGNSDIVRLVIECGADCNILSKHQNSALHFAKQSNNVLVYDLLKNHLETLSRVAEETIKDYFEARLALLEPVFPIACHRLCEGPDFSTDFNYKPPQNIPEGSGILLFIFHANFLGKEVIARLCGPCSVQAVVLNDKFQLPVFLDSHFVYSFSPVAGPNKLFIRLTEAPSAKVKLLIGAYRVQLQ

The target of assay [26] is Thyrotropin receptor (Homo sapiens) (UniProt P16473). The experiment in a line: qHTS Assay for Antagonists of the Thyroid Stimulating Hormone Receptor (AID 488980). Note: 0% is about no effect. In outline: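 Inhibition of cAMP raised by EC80 TSH (4 nM final) was read by HTRF, with lysate cAMP competing against cAMP-d2 for cryptate antibody after 30 min at room temperature. The cells were transfected HEK293 held in phosphodiesterase inhibitor RO 20-1724 at 70 uM.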

The target in assay [27] is Thyrotropin-releasing hormone receptor (Homo sapiens) (UniProt P34981). The experiment in a line: qHTS for Small Molecule Agonists and Allosteric Enhancers of Human TRH Receptor: Validation Screen for Agonists (AID 493127;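 active = calcium activation more than 3 SD above the typical response in the agonist read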;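 note: intracellular calcium rise by fluo-8 fluorescence before TRH EC20 addition; 0% is about no effect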). To be noted: TRH receptor agonist cell assay; at 2 µM; stronger effect = higher value. In outline:
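Cells 2000/well, 10% FCS, 18 h 33.5C/5% CO2 → fluo-8 Ca dye, RT 30 min–1.5 h → FDSS baseline 10 × 1 s → compound added → 230 cycles (1 s/cycle) agonist mode. TRH controls.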

The target of assay [28] is Galactokinase (Homo sapiens) (UniProt P51570). The experiment in a line: qHTS Validation Assay for Inhibitors of Human Galactokinase (GALK) (AID 493189). Note: 0% is about no effect. An outline of the steps: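 Inhibition was measured as remaining ATP, detected by luciferase luminescence after a 1 h room-temperature reaction. Final conditions: 5 nM GALK, 100 uM galactose, 35 uM ATP, pH 8.0 HEPES buffer.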
Sequence of Galactokinase (Homo sapiens) (P51570 whole entry, looked up): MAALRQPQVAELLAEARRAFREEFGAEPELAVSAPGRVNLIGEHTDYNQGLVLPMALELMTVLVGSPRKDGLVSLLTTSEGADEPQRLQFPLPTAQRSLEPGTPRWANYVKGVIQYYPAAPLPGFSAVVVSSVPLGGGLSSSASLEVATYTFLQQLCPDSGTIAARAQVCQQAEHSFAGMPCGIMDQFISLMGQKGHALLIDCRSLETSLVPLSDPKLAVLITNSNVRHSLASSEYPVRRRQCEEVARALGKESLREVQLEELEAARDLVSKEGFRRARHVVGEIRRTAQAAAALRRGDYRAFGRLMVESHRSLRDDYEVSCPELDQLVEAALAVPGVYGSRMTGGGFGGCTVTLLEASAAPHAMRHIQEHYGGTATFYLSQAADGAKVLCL

Assay [29] is described as follows: Validation screen for small molecules that induce DNA re-replication in SW480 colon adenocarcinoma cells (AID 504364). Note: 0% is about no effect. In outline:
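250 cells/well; compound pinned in; 48 hr, 37 C, 5% CO2; Hoechst added, 40 min; nuclear fluorescence imaged, 405 ex / 500-530 em; re-replication scored as increase in high-intensity nuclei.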

The target in assay [30] is Voltage-gated inwardly rectifying potassium channel KCNH2 (Homo sapiens) (UniProt Q12809). The experiment in a line: qHTS Assay for Small Molecule Inhibitors of the Human hERG Channel Activity (AID 588834).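 Note: top concentration of the series differs between compounds; % is set by controls: 0 for no effect and ±100 for the full control effect; lower thallium flux fluorescence means stronger hERG block; nearly all actives have a fitted effect of over 50% in size.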 An outline of the steps: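 Kinetic FDSS fluorescence; U2OS + hERG BacMam (~100 virus particles/cell); FluxOR Tl+ flux; ~10 min cpd; AC50 (Hill).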
The target in assay [31] is N-terminal Xaa-Pro-Lys N-methyltransferase 1 (Homo sapiens) (UniProt Q9BV86). The experiment in a line: qHTS Assay for Inhibitors of N-terminal methyltransferase 1 (NTMT1): LOPAC validation of the NTMT1 SAHH-coupled ThioGlo3 Assay (AID 1347143).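 Note: SAH from peptide methylation measured as thiol fluorescence via SAHH coupling and ThioGlo3; % is set by controls: 0 for no effect and ±100 for the full control effect; nearly all actives have a fitted effect of over 70% in size.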 An outline of the steps:
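Inhibition of NTMT1 methylation of peptide SPKRIA is followed by converting SAH with SAHH and labelling the released thiol with ThioGlo3. Plates are read at 340/450nm before and 30 min after reagent addition, both at room temperature.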

Inconclusive results are not listed. Active and inactive are the calls of the source. Unless noted, calls come from the whole dose curve; as a rule, active = well fitted curve in the direction sought with a large enough effect; inconclusive = small, poorly fitted or top-dose-only effect, or another doubt; inactive = no such curve, though single readings can be large; an effect the other way counts as inactive or inconclusive.

Sequence of Alpha-galactosidase (Coffea arabica) (Q42656 whole entry, looked up): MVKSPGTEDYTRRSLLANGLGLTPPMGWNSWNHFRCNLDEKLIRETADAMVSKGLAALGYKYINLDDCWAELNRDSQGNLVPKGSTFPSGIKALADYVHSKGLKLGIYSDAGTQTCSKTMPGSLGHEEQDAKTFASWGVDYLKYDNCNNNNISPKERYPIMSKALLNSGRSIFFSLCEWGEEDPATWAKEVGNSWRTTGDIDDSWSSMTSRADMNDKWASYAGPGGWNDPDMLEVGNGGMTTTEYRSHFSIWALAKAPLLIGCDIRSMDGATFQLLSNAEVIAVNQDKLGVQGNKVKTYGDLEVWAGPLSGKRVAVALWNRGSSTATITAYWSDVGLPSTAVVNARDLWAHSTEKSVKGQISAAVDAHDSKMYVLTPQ
Sequence of Arylsulfatase A (Homo sapiens) (P15289 whole entry, looked up): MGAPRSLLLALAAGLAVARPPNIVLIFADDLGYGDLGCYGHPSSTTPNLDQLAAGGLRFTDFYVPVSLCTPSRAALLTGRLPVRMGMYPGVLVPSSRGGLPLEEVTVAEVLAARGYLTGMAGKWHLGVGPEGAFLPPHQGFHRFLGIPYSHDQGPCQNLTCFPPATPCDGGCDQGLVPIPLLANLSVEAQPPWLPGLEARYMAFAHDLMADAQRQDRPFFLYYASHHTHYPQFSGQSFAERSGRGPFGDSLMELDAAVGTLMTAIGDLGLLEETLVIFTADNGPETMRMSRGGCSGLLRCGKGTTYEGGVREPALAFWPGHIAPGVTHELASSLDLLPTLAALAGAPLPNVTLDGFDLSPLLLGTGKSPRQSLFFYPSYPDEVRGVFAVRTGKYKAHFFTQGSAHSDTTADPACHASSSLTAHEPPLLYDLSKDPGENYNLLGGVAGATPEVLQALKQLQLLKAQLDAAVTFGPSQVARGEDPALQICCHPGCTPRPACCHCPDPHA
Sequence of N-terminal Xaa-Pro-Lys N-methyltransferase 1 (Homo sapiens) (Q9BV86 whole entry, looked up): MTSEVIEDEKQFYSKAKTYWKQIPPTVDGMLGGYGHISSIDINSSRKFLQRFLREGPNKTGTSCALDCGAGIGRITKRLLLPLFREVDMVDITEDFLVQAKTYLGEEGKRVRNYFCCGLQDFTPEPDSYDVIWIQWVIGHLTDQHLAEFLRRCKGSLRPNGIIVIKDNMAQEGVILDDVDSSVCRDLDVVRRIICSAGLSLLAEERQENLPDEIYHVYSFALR
Sequence of ATP-dependent DNA helicase Q1 (Homo sapiens) (P46063 whole entry, looked up): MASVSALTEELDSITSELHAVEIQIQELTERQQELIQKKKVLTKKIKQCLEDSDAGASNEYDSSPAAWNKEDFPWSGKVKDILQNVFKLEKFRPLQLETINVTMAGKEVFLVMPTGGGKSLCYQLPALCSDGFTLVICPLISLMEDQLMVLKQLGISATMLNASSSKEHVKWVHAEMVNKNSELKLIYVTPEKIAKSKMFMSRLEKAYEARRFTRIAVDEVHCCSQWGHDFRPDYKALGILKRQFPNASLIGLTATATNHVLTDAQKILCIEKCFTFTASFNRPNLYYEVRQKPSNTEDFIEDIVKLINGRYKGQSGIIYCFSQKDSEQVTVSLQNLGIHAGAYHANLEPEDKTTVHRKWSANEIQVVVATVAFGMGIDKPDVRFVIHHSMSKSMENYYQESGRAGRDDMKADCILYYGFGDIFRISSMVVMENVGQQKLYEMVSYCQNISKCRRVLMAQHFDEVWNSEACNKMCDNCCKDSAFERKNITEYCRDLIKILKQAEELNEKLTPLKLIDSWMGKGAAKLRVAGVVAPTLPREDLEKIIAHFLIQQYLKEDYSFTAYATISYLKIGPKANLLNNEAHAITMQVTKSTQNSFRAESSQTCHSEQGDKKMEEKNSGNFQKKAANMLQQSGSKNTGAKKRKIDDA

As for `CC(=O)NCCc1c[nH]c2ccc(O)cc12`, the call in [1], in [2] and in [3] was inactive.
For `O=C(O)Cc1c[nH]c2ccc(O)cc12`, the result in assay [1], in assay [2] and in assay [3] was inactive.
Take `CN1C2CCC1CC(OC(=O)C(CO)c1ccccc1)C2` (stereo unspecified): the compound was classed as inactive in [4] and in assay [10]. The Potency result in assay [5], in [7], in assay [8], in assay [9] and in [11] was “inactive” throughout. The Potency in assay [6] was 8.91 µM (active). For the same compound, the parasite growth, % of DMSO control in assay [12] is 88.6%. The compound further displayed a parasite growth remaining, % of DMSO control (lower = more inhibition) in assay [13] of 94.5%. The parasite growth, % of control (lower = inhibition) in assay [14] was 62.2%.
With `CC(=O)OCC1=C(C(=O)[O-])N2C(=O)[C@@H](NC(=O)CCC[C@@H](N)C(=O)[O-])[C@H]2SC1.[Zn+2]`, the compound was called inactive in assay [4], in assay [17], in assay [26], in assay [28] and in assay [31]. In addition, the Potency entry in assay [15], in assay [16], in [18], in assay [19], in assay [7] and in [20] was “inactive” throughout. In addition, the Potency result in assay [21], in [22], in assay [23], in assay [24], in assay [29] and in assay [30] was “inactive” throughout. Besides, in assay [25], the Potency was 44.7 µM (active). In assay [27], the activation is 1.25% (inactive).
